3 compounds from PubChem BioAssay (NCI) can be followed below.

Assay in all cases: NCI-60 one-dose screen, 48 h (100 = growth as untreated, 0 = no growth, -100 = all killed)
What all share (settings): 10 µM unless noted

The test system of assay [1] is DU-145 prostate.
Assay [2] deals with K-562 leukemia.
Assay [3] deals with MALME-3M melanoma.
Assay [4] concerns MDA-MB-231 breast.
The test system of assay [5] is RXF 393 renal.
Assay [6] has as its system SF-268 CNS.
Assay [7] has as its system SF-295 CNS.
Assay [8] concerns SF-539 CNS.
The test system of assay [9] is UACC-257 melanoma.
For assay [10], the system named is M14 melanoma.
Assay [11] deals with HCT-15 colon.
In assay [12] the test system is HT29 colon.
Assay [13] deals with SNB-75 CNS.
Assay [14] has as its system SNB-19 CNS.
Assay [15] concerns U251 CNS.
Assay [16] has as its system PC-3 prostate.
The test system of assay [17] is SK-MEL-5 melanoma.
Assay [18] relates to UACC-62 melanoma.
The subject of assay [19] is LOX IMVI melanoma.
Assay [20] has as its system SK-MEL-28 melanoma.

About 83,000 compounds went through this panel and 20% of them were active in at least one assay; those are over-represented in the sample as a whole.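 Values shown are percent growth following 48 h exposure of cells in 96-well plates to a single concentration of compound; below 10 was considered active.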 Unmarked numbers belong to inactive results. Calls of active or inactive are those of the source.

For `Cc1ccc(C)c(NC2=C(Cl)C(=O)c3nc(C)ccc3C2=O)c1`, the growth in assay [1] was -76.4% (active); in [2], 1.06% (active); in assay [3], -52.4% (active); in assay [4], -14.5% (active); in assay [5], -43.5% (active); in assay [6] it was -1.66% (active). In addition, the growth in [7] is -24.1% (active); in assay [8], -95.1% (active); in assay [9], -87.7% (active); in [10], -55.8% (active); in [11], -60.9% (active); in assay [12] it was 86.4%. Also, the growth is 63.2% in [13]; 17.1% in assay [14]; 1.85% (active) in assay [15]; 9.58% (active) in assay [16]; -96.8% (active) in assay [17]; -35.2% (active) in [18]. Further, the growth in assay [19] was -69.5% (active); in assay [20], -11.6% (active).

As to `O=c1c2cc(-c3ccc(F)cc3F)ccc2n(Nc2ccccc2)c(=O)n1-c1cccc(C(F)(F)F)c1`, the growth was 26.6% in assay [1]; 6.95% (active) in assay [2]; -18.4% (active) in assay [3]; -5.2% (active) in assay [4]; 5.77% (active) in assay [5]; 22% in [6]. The growth in assay [7] is -2.47% (active); in assay [8], 18%; in [9] it was -1.25% (active); in assay [10], 21.6%; in assay [11], 11.4%; in [12], 59.3%. Also, the growth in [13] was -8.2% (active); in assay [14], 11.5%; in assay [15], 9.58% (active); in assay [16] it was 1.28% (active); in assay [17], -53.7% (active); in assay [18] it was 10.9%. Also, the growth was -4.69% (active) in assay [19] and 29.5% in [20].

As for `Cn1cc(-c2nn3cc(-c4ccncc4)nc3s2)c2cc(Br)ccc21`, the growth is 75.1% in assay [1]; 4.34% (active) in assay [2]; 56.8% in assay [3]; 78.5% in [4]; 65.4% in assay [5]; 68.8% in [6]. Also, the growth in [7] is 38.5%; in assay [8] it was 80.4%; in assay [9], 98.3%; in assay [10], 52%; in [11], 18%; in assay [12], 4.54% (active). Moreover, the growth in assay [13] was 45.9%; in assay [14], 81.7%; in assay [15] it was 54.7%; in assay [16], 30.2%; in [17] it was 57.9%; in assay [18], 61.5%. The growth in assay [19] is 52.5%; in assay [20], 94.2%.
